# Screens: PubChem BioAssay, National Center for Advancing Translational Sciences (NCATS)
# Compounds with a hit are over-represented: about 2.9% of the library has one in this group of screens.
# IP6K1 inhibitor – inhibitors of human IP6K1; IP6K1 kinase, ADP-Glo luminescence, 2 h; hits give low values; AID 1645851; hit rate 0.81% among 140,000; activity change, % (series mostly up to about 58 µM); Q92551; in the data active means activity change below about -25%; further: on the % scale 0 is the no-effect control and ±100 the full control effect
#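 ADP-Glo luminescence measures ADP made by human IP6K1 during a 2 h RT reaction with ATP/IP6 (mix at 1.3 mM/130 uM); top library doses 57.5 and 19.1 uM final.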
# HEK293 viab – counter-screen for SNCA expression inhibitors: cell viability | HEK-293-SNCA-luc viability, GF-AFC fluorescence, 24 h | Potency, µM (highest dose often 57.1 µM), without a hit: top-dose activity change, negative = cytotoxicity, hits mostly cytotoxic | hit rate 0.12% among 150,000 | AID 1671193;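 further: potency means the concentration at half of the fitted maximal effect; 0% = DMSO-treated cells and -100% = medium-only wells without cells; nearly all actives have a fitted effect of over 30% in size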
#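 HEK-293-SNCA-luc cells (1500/well) plated 24 h, then exposed 24 h to a dilution series; GF-AFC added 30 min at 37C, fluorescence 405/540 nm; normalised to medium-only and DMSO wells, Hill fit.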
# KDM5B inhibitor – blocks human KDM5B histone demethylase activity; Potency, µM (doses to about 57.7 µM), hits mostly inhibitors; hit rate 2.6% among 220,000; KDM5B demethylase, FDH-coupled NADH fluorescence (FDH is formaldehyde dehydrogenase); Q9UGL1; further: potency means the concentration at half of the fitted maximal effect; 0% is about no effect; nearly all actives have a fitted effect of over 70% in size
# Target sequence (Q9UGL1 whole entry, looked up): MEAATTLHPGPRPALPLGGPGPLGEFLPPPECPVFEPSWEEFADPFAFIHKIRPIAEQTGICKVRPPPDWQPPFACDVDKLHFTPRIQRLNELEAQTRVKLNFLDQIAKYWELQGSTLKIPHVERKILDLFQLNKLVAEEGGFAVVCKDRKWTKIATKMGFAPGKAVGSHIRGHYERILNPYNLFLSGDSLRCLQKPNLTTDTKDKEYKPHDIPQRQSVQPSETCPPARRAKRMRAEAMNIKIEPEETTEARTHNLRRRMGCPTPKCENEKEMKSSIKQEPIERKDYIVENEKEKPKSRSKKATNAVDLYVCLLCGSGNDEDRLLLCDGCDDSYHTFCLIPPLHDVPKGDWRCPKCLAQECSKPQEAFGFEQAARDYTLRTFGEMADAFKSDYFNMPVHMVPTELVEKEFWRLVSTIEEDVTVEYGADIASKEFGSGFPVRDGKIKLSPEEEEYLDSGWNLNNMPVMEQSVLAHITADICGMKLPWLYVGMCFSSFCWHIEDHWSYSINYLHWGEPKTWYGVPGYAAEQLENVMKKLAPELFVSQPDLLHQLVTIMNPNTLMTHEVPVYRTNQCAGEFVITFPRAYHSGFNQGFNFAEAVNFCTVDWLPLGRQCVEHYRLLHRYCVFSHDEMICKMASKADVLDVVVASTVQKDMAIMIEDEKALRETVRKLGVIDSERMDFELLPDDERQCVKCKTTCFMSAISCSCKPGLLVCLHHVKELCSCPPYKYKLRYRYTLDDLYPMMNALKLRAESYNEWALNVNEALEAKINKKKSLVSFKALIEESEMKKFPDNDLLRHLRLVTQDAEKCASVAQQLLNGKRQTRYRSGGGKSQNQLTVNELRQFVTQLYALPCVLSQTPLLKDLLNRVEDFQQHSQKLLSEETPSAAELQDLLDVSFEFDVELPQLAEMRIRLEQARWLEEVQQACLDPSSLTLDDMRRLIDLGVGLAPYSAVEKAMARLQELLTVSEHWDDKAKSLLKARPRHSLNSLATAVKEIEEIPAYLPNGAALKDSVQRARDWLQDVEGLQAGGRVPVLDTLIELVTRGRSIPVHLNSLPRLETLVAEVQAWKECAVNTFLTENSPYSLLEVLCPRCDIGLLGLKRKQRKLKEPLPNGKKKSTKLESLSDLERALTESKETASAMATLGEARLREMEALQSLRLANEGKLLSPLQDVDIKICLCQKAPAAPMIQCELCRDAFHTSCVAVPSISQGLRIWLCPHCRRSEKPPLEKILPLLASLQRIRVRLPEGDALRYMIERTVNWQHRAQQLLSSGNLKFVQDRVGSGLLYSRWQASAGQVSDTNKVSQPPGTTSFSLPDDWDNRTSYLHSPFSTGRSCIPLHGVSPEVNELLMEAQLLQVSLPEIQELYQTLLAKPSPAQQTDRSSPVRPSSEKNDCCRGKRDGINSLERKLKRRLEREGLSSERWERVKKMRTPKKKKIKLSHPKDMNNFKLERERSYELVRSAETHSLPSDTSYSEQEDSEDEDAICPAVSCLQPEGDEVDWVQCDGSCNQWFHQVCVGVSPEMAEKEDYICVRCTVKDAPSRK
#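 Here, H3K4me3 peptide (12.5 µM in substrate mix) is demethylated by KDM5BΔAP, 200 nM final, after 10 min compound exposure. Formaldehyde product is coupled through FDH (0.25 U/mL in mix) to NADH fluorescence; 30-min ΔRFU feeds dose-response curves.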
# SNCA expr inhib – inhibitors of alpha-synuclein (SNCA) gene expression; Potency, µM (highest dose often 57.2 µM), inactives show at the highest dose activity change, negative = inhibition, usual class: inhibitors; HEK-293 SNCA-luciferase knock-in, luminescence, 24 h; AID 1671194; hit rate 0.17% among 140,000;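 further: potency means the concentration at half of the fitted maximal effect; plate controls were DMSO cells for no effect and cell-free wells for full effect; nearly all actives have a fitted effect of over 45% in size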
# Starred values were filed as active, the others as inactive; i = inactive; ? = inconclusive; . = no result shown; [ ] = another dose, or the depositor's remark. Unless noted, the call rests on the fitted dose curve; in most records, active means well fitted curve in the direction sought with a large enough effect; inconclusive means small, poorly fitted or top-dose-only effect, or another doubt; inactive means no such curve, though single readings can be large; an effect the other way counts as inactive or inconclusive.
SMILES,IP6K1 inhibitor,HEK293 viab,KDM5B inhibitor,SNCA expr inhib
COC(=O)[C@@H]1Cc2c([nH]c3ccccc23)[C@H]2C[C@@H](NC(C)C)C[C@@H](c3ccccc3)N21,-2.7,?,11.2µM*,-17.5%[87.6 µM]
NC1(C(=O)NCc2nc(-c3cccc(F)c3)c(-c3ccccn3)[nH]2)CCC1,8.2,-19.2%,?,-7.9%
CC(/C=C/c1ccccc1)=N\OC(=O)c1ccc(Cl)cc1Cl,.,.,i,.
O=C(NCc1ccc(Cl)nc1)c1ccc2cncn2c1,11.2,3.7%[87.6 µM],35.5µM*,-26.4%[87.6 µM]
CC(C)c1noc(-c2cccn3c(CNC(=O)CC4CCCCC4)nnc23)n1,19.4,6.6%,?,24.1%
COCCn1ccc2c(C3=CCOCC3)nc(-c3cccc(O)c3)cc21,-0.1,-11.8%[87.6 µM],39.8µM*,6.2%[87.6 µM]
COCCNC(=O)[C@@H]1C[C@@H](O)CN1C1CCN(C(=O)c2cccs2)CC1,4.2,0.9%,i,5.9%
C#CCNC(=O)c1ccc2nccn2c1,-8.6,-0.1%[87.6 µM],141µM*,8.1%[87.6 µM]
O=C(Nc1cccn2nc(C3CCC3)nc12)c1ccc(F)cc1F,1.9,-1.3%,31.6µM*,-0.4%
O=C(O)C[C@@H]1CCN(C(=O)c2ccco2)C[C@@H]1CC1=NCCc2ccccc21,11.4,-3.6%[87.6 µM],?,12.9%[87.6 µM]
Cc1csc(NC(=O)c2cnc3c(c2)N(C(=O)Cc2ccc(C(C)C)cc2)CCC3)n1,2.1,?,31.6µM*,?
Cc1ccc(-c2ccc3nnc(CNC(=O)COc4ccccc4)n3n2)cc1C,-4.5,-4.6%,28.2µM*,-7.2%
Cc1nc(-c2ccccc2)n(Cc2cc(=O)n3ccccc3n2)c(=O)c1CCO,11.2,6.7%,22.4µM*,-9.5%
COCC(=O)Nc1ccc(-c2c(-c3cccc(OC)c3)nn(-c3ccccc3)c2OC(C)=O)cc1,15.1,-15.5%,28.2µM*,-12.1%
CCCCCNC(=O)c1cccc(NC(=O)c2ccccc2)c1,.,.,i,.
O=C(NC1CC1)c1cccn2nccc12,-8.7,-19.1%[87.6 µM],35.5µM*,?
Cc1ccc(Nc2ncnc3c2nc2n3CCCC2)cc1F,-15.2,1.5%,i,196.8%
N#Cc1ccc(CN2CCC3(CC2)CC(=O)c2ccccc2O3)cc1,-4.1,-16.9%[87.6 µM],31.6µM*,-23.5%[87.6 µM]
Cc1nc(/C=C/C(=O)N(CCC#N)Cc2cccnc2)cs1,.,.,i,.
O=C(/C=C/C=C/c1cccs1)c1ccc(-c2ccccc2)cc1,.,.,i,.
COc1ccc(C(=O)Nc2ccc3c(c2)CN(Cc2ccc(OC)cc2OC)C(=O)C(C)O3)cc1 (centres undefined),-6.5,-15.3%,i,5.0%
O=C(Cn1ccn2nc(-c3ccccc3)c(CO)c2c1=O)Nc1ccc(Cl)cc1,5.3,1.5%,28.2µM*,-4.3%
Cn1cnc2cc(-c3ccccc3)cc(C(=O)NCc3cccnc3)c21,-1.5,-10.3%[87.6 µM],31.6µM*,14.9%[87.6 µM]
O=C1c2cc(N3CCOCC3)nc(-c3ccccc3)c2CN1Cc1ccccc1,10.8,0.4%[87.6 µM],31.6µM*,?
OC(COCc1ccccc1F)Cn1nnc(-c2ccc(Br)cc2)n1 (centres undefined),.,.,i,.
SMILES,IP6K1 inhibitor,HEK293 viab,KDM5B inhibitor,SNCA expr inhib
Cc1ccccc1-c1cnc2[nH]cc(CC(=O)NC3CC3)c2c1,-16.8,-16.3%[87.6 µM],28.2µM*,-3.2%[87.6 µM]
COc1ccc(NC(=O)C2(C)CCCc3cnc(N(C)C)nc32)cn1 (centres undefined),6.4,-24.6%[87.6 µM],35.5µM*,-18.3%[87.6 µM]
CCc1ccccc1NC(=O)C(CC)Oc1ccccc1-c1nnc(-c2ccccc2)o1 (centres undefined),22.8,?,i,8.91µM*
CCOc1ccc(-c2ccnc(-c3ncccn3)n2)cc1C(=O)O,0.0,?,i,-5.8%
O=c1cc(-c2ccccn2)oc2c(-c3ccc(CO)cc3)nccc12,7.8,-4.3%[87.6 µM],28.2µM*,?
COCc1cccc(-c2ccc3ncn(-c4ccc(F)cc4F)c(=O)c3n2)c1,7.2,2.7%[87.6 µM],31.6µM*,11.7%[87.6 µM]
CC(C)C(OC(=O)Cc1cccc(C(F)(F)F)c1)C(=O)NC(N)=O (centres undefined),.,.,i,.
COc1cccc(CC(=O)N2CCCN(S(=O)(=O)c3ccccc3)CCC(=O)NCC2)c1,5.0,-0.4%,i,17.1%
CC(OC(=O)c1cccc(N(C)C)c1)C(=O)c1ccccc1 (centres undefined),.,.,i,.
O=C1CC2(CCN(c3cncc(C(=O)N4CCCCC4)n3)C2)C(=O)N1 (centres undefined),15.8,-8.7%,28.2µM*,-0.2%
O=C(NCC1Cn2cccc2CN1Cc1ccccc1)c1ccc2cc[nH]c2c1 (centres undefined),-2.3,1.8%,25.1µM*,28.8%
Cc1ccccc1NC(=O)CCc1ccnc(N2CCCC2)c1,8.0,0.2%,28.2µM*,21.8%
CC1CCC/C(=N/NC(=O)c2cccs2)C1 (centres undefined),.,.,i,.
CN(C)S(=O)(=O)c1ccc(NC(=O)c2nc(-c3ccccc3)n(-c3ccccc3)n2)cc1,.,.,i,.
CCS(=O)(=O)c1ncc(Cl)c(C(=O)Nc2ccccc2)n1,-7.2,7.08µM*,?,2.24µM*
O=C(CC1CCCCC1)NCc1nnc2c(-c3nc(C4CC4)no3)cccn12,12.1,-1.8%,15.8µM*,34.7%
NC[C@@](O)(c1ccc(Cl)cc1)c1ccc(-c2cn[nH]c2)cc1,-7.8,23.8µM*,.,.
CC(C)N1CCN(c2ccc3nnc(C4CCC4)n3n2)CC1,5.5,-1.3%,28.2µM*,-12.2%
O=C(NC1CC1)c1cccn2cncc12,1.3,-0.6%[87.6 µM],?,20.8%[87.6 µM]
COc1ccc2c(c1)nc1n2[C@@H](CNCc2ccc3c(c2)OCO3)COC1,-0.9,-7.6%[87.6 µM],i,0.7%[87.6 µM]
CC(C)n1nc(C(=O)NCCCN2CCCC2=O)c2ccccc2c1=O,.,.,i,.
CN(C)C[C@@H]1CN(C2CCOCC2)C[C@H]1NC(=O)Cc1ccsc1,9.2,3.0%,?,?
c1coc(-c2ccnc(N[C@H]3CO[C@H]4[C@@H]3OC[C@@H]4NCC3CCCCC3)n2)c1,0.5,-8.0%[87.6 µM],31.6µM*,2.6%[87.6 µM]
COc1ccc(-c2nc3cc(C)ccn3c2NC(=O)c2ccc(C)c(C)c2)cc1,-13.7,?,?,23.0%
CCOc1ccc(-c2nc(CN3CCN(C(=O)NCCc4ccccc4)CC3)c(C)o2)cc1,.,.,i,.
SMILES,IP6K1 inhibitor,HEK293 viab,KDM5B inhibitor,SNCA expr inhib
CC(C)NC(=O)N[C@H]1CCN2C(=O)c3cc(-c4cccc(C(F)(F)F)c4)ccc3NC(=O)[C@H]12,15.9,1.9%,?,-18.0%
CN1Cc2ccc(Nc3ccccc3)nc2C(C)(C(=O)NCc2cccs2)C1 (centres undefined),16.9,-22.5%[87.6 µM],31.6µM*,-14.8%[87.6 µM]
O=C(CCSc1nc(Cl)nc2nc[nH]c12)NCCc1ccccc1,.,.,i,.
Cc1cc(=O)n(CC(=O)Nc2ccc(C(C)C)cc2)c(N2CCc3ccccc3C2)n1,14.6,-0.6%,i,3.4%
COc1ccccc1-c1ccc(C(=O)N2C[C@@H](N(C)C)[C@H](C(C)C)C2)cc1,-16.9,-19.8%,28.2µM*,-13.0%
COc1ccc(NC(=O)CCc2ccnc(N3CCCC3)c2)c(C)c1,-17.4,-13.8%,25.1µM*,7.9%
